# PubChem BioAssay (NCATS)
# Records with an inconclusive call do not appear. A call without a number means that no potency is given here. Calls of active or inactive are those of the source. The call rests on the fitted dose curve; in most records, active means well fitted inhibition curve with a large enough effect; inconclusive means small, poorly fitted or top-dose-only effect; inactive means flat fitted curve, though single readings scatter.
# Experiment: High Content Imaging Cell-Based qHTS for Inhibitors of the mTORC1 Signaling Pathway in MEF (Tsc2-/-, p53-/-) Cells (AID 2666);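 further: percent of cells scored positive for phospho-rpS6 Ser235/236 immunostaining by imaging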
# Settings: series mostly up to 38.3 µM
# Description: NIH Molecular Libraries Probe Production Centers Network [MLPCN]
# NIH Chemical Genomics Center [NCGC]
# Assay Submitter (PI): Blenis, John; Hoffman, Greg; Harvard University
# NCGC Assay Overview: Thee mammalian target of rapamycin (mTOR) is an intracellular serine/threonine kinase Aberrant regulation of mTOR signaling plays a causative role in a number of human diseases, including cancer, benign tumors such as lymphangioleiomyomatosis (LAM) and Tuberous Sclerosis Complex (TSC), and metabolic diseases such as diabetes and obesity. This project aims to identify inhibitors of ribosomal protein S6 (rpS6) phosphorylation. The phosphorylation of rpS6 is a key event downstream of mTOR activation. The assay uses a phospho-specific antibody of phospho-rpS6 to detect inhibitors of mTOR activation. Mutations in the Tsc1 and Tsc2 genes are the underlying genetic lesions responsible for TSC, causing constitutive activation of the mTORC1 pathway and leading to profound effects on cell metabolism. Aberrant metabolism in cancer has recently received significant attention as a target to develop therapeutic agents in the treatment of cancer1. As Tsc2-/- cells have lost the ability to respond to energy and growth factor deprivation, these cells are unable to properly down regulate cellular biosynthetic processes in response to metabolic stress, and are thus extremely sensitive to glucose deprivation-induced death.2 A central goal of this project is to explore the unique cell survival and metabolic properties of cells with Tsc1 or Tsc2 by screening for compounds that selectively target the Tsc2-/- MEFs by screening both Tsc2-/- and WT MEF cell lines. We hope to better understand these aspects of TSC physiology in order to exploit them for therapeutic benefit.
# NCGC IN Cell Assay Protocol:
# For quantitative high throughput analysis of mTORC1 signaling, we developed a cell-based assay for immuno-fluorescence based detection of rpS6 phosphorylation on the Acumen Explorer that will be used a platform for the primary small molecule screen. Mouse embryonic fibroblasts (MEFs) are cultured in 1536-well plates using DMEM + 10% FBS. Twenty-four hrs after plating, test compounds (solubilized in DMSO) are delivered and incubated with the cells for 24 hrs at 37 degree Celsius. Following the incubation, media with compound is aspirated and the cells are fixed in 4% paraformaldehyde (PFA) containing PBS + 0.2% TX-100. Next, PFA is aspirated, cells are washed two times with PBS plus 0.2% TX-100 and the cells are blocked for 1 hr at room temperature (blocking buffer: LiCOR Blocking Buffer plus 0.2% TX-100). This is followed by aspiration and staining with Alexa-488 conjugated-phospho-rpS6 Ser235/236 antibody for 2 hours at room temperature (Cell Signaling Technology # 4803, 1:50 dilution in blocking buffer). Cells are washed two times with PBS plus 0.2% TX-100, and stained with 10 uM propidium iodide (PI) for 20-25 minutes for cell number measurement (1:500 dilution of Hoescht staining is also added for IN Cell imaging). Active wells which are selected (based on Acumen results) are imaged on the IN Cell 1000 (GE Healthcare) using the D360/40X and HQ480/40X excitation filters for the Hoechst and Alexa-488 cytoplasmic stains, respectively. The fluorescence emission filters used were HQ460/40M and HQ535/50M for the Hoechst and Alexa-488 cytoplasmic stains, respectively. The normalized phospho-S6 staining is calculated as the ratio of […] for the single concentration rapamycin control ([…] nM) and DMSO columns. […] Inhibition of the pathway is defined based on the normalized phospho-S6 intensity in rapamycin treated cells. Each treatment is reported as the % positive cells in the well, where thresholds are defined by selecting wells with the highest and lowest signal and differentiating between the % non-active and % active populations. […]
# Potency means the concentration at half of the fitted maximal effect.
SMILES,outcome,Potency
O=c1[nH]c2cc([N+](=O)[O-])c([N+](=O)[O-])cc2[nH]c1=O,inactive,
CN(C)c1ccc(/C=C2\C(=O)Nc3ccccc32)cc1,inactive,
Clc1ccc(N2CCN(Cc3c[nH]c4ncccc34)CC2)cc1,inactive,
O=C(Nc1cccc(C(=O)Nc2ccc(S(=O)(=O)O)c3cc(S(=O)(=O)O)cc(S(=O)(=O)O)c23)c1)Nc1cccc(C(=O)Nc2ccc(S(=O)(=O)O)c3cc(S(=O)(=O)O)cc(S(=O)(=O)O)c23)c1,inactive,
Fc1cccc(/C=N/N=C/c2cccc(F)c2)c1,inactive,
CN(C)CCCO[C@@H]1[C@H]2OC(C)(C)O[C@H]2O[C@@H]1[C@H](O)CO,inactive,
c1cnc2c(c1)ccc1cccnc12,inactive,
CN=c1nc(-c2ccccc2)n(-c2ccccc2)s1,inactive,
CCCCCCCCCCCCCCCCCC(=O)NCC(COP(=O)([O-])OCC[N+](C)(C)C)OCC (stereo not given),inactive,
OCC1O[C@H](O)C(Cl)C(O)C1O (stereo not given in full),inactive,
N[C@@H](CC(=O)O)C(=O)O,inactive,
NC(=O)C1=CN(C2OC(COP(=O)(O)OP(=O)(O)OC[C@H]3O[C@@H](n4cnc5c(N)ncnc54)[C@H](OP(=O)(O)O)[C@@H]3O)C(O)C2O)C=CC1 (stereo not given in full),inactive,
NS(=O)(=O)C#Cc1ccccc1,inactive,
CSc1ccccc1N1CCN(CCCCCC(=O)NC2CCCc3ccccc32)CC1 (stereo not given),inactive,
CN1CCc2cccc3c2C1Cc1ccc(O)c(O)c1-3 (stereo not given),inactive,
CCN(CC)c1ncnc2c1ncn2[C@@H]1O[C@H](COP(=O)(O)OP(=O)(O)C(Br)(Br)P(=O)(O)O)[C@@H](O)[C@H]1O,inactive,
O=C(c1ccc(Cl)cc1)N1CCN(c2ccc([N+](=O)[O-])c3ncccc23)CC1,inactive,
Oc1cc(O)cc(/C=C/c2ccc(O)c(O)c2)c1,inactive,
CCCCCCCCCCCCCCCC(=O)OC(CC(=O)O)C[N+](C)(C)C (stereo not given),inactive,
Brc1c(Br)c(Br)c2n[nH]nc2c1Br,inactive,

SMILES,outcome,Potency
CCOC(=O)N1CCN(/[N+]([O-])=N/Oc2ccc([N+](=O)[O-])cc2[N+](=O)[O-])CC1,,13.1 µM (active)
Nc1nc(SCc2ccc([N+](=O)[O-])cc2)c2ncn([C@@H]3O[C@H](CO)[C@@H](O)[C@H]3O)c2n1,inactive,
NCCNC(=O)c1ncsc1-c1cccc(F)c1,inactive,
Nc1ncnc2c1ncn2[C@@H]1O[C@H](COP(=O)(O)CP(=O)(O)OP(=O)(O)O)[C@@H](O)[C@H]1O,inactive,
Oc1ccc(C2CNCc3sccc32)cc1O (stereo not given),inactive,
COc1cc(SC)ccc1C(=O)N1CCC(Cc2ccccc2)CC1,inactive,
O=P(O)(O)C(Cl)(Cl)P(=O)(O)O,inactive,
C=CC(N)CCC(=O)O (stereo not given),inactive,
NCCCS(=O)(=O)O,inactive,
CC1OC1P(=O)(O)O (stereo not given),inactive,
CN1C2CCC1CC(OC(=O)C(O)c1ccccc1)C2 (stereo not given),inactive,
Nc1ncnc2c1c(I)cn2[C@@H]1C[C@H](N)[C@@H](O)[C@H]1O,inactive,
CC(COc1ccc(/C=C/c2ccccc2)cc1)[N+](C)(C)C (stereo not given),inactive,
N#C/C(=C\c1c[nH]c2ccccc12)C(=O)c1ccc(O)c(O)c1,inactive,
Cc1nc2sccn2c(=O)c1CCN1CCC(=C(c2ccccc2)c2ccc(F)cc2)CC1,inactive,
CNc1ncnc2c1ncn2[C@@H]1O[C@H](CO)[C@@H](O)[C@H]1O,inactive,
CC(C)NC[C@@H](O)c1ccc(O)c(O)c1,inactive,
C#C[C@]1(O)CC[C@H]2[C@@H]3CCC4=Cc5oncc5CC4(C)[C@H]3CCC21C (stereo not given in full),inactive,
CCCCCCCCc1ccc(-c2ccc(C(=O)O)cc2)cc1,inactive,
O=C(O)CC1CCCc2ccccc2C1O (stereo not given),inactive,
